Laboratory results taken from PubChem BioAssay (NCI).
About 79,000 compounds went through this panel and 15% of them were active in at least one assay; those are over-represented in the sample as a whole. No stated cut-off is given here; in the data, active means growth inhibition above about 70%; inactive means the rest.

Tests used:
[1] = NCI Yeast Anticancer Drug Screen. Data for the rad50 strain (AID 155);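 further: 0% = growth of vehicle-only cultures of the same strain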; settings: S. cerevisiae rad50 strain growth inhibition; at 50.0 µM; stronger effect = higher value
Outline: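 Relative growth inhibition (compound vs vehicle) was measured in yeast with a defined repair-gene alteration.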

[2] = NCI Yeast Anticancer Drug Screen. Data for the mec2-1 strain (AID 157); settings: S. cerevisiae mec2-1 strain, at 50.0 µM, stronger effect = higher value
Outline: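 Growth inhibition is read against vehicle-treated controls after compound exposure of the mec2-1 yeast strain, which is defective in DNA damage repair or cell cycle control.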

[3] = NCI Yeast Anticancer Drug Screen. Data for the sgs1 mgt1 strain (AID 161);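 further: 0% = growth of cultures given vehicle only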; settings: S. cerevisiae sgs1 mgt1 strain, at 50.0 µM, stronger effect = higher value
Outline: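 Growth of a repair-deficient yeast mutant was monitored after compound treatment and expressed as inhibition relative to vehicle-treated cultures.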

[4] = NCI Yeast Anticancer Drug Screen. Data for the cln2 rad14 strain (AID 165);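 further: 0% = growth equal to vehicle treated cultures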; settings: S. cerevisiae cln2 rad14 strain, at 50.0 µM, stronger effect = higher value
Outline: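 Growth inhibition, relative to vehicle-treated controls, is the read-out. The test organism is a yeast strain with defined genetic alterations, cln2 rad14.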

[5] = NCI Yeast Anticancer Drug Screen. Data for the bub3 strain (AID 167); settings: S. cerevisiae bub3 mutant strain, at 50.0 µM, stronger effect = higher value
Outline: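 Screening used yeast with an engineered genetic alteration affecting cell cycle control. Compound-exposed cultures were compared with vehicle cultures, and reduced growth was taken as inhibition.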

[6] = NCI Yeast Anticancer Drug Screen. Data for the mlh1 rad18 strain (AID 175); settings: S. cerevisiae mlh1 rad18 strain growth inhibition; at 50.0 µM; stronger effect = higher value
Outline: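 Cells of a genetically altered yeast strain, deficient in DNA damage repair, were treated with compound. Their growth was then compared with that of vehicle-treated cultures to give inhibition.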

Measured: growth inhibition

CN(C)B(B(N(C)C)N(C)C)N(C)C
inactive: [1] 13.7% | [2] 17.4% | [3] 35.6% | [4] 22.4% | [5] 13.8% | [6] 34.8%

O=C1CC(NC(=O)c2ccccc2)C(=O)O1 (stereo not given)
inactive: [1] -5.75% | [2] 3.4% | [3] 18.8% | [4] -31.1% | [5] 4.3% | [6] -21.4%

Cc1nc(-c2ccccc2)ncc1C(O)CN1CCCCC1 (stereo not given)
inactive: [1] -21.7% | [2] 25.6% | [3] 18.1% | [4] -43.2% | [5] 20.5% | [6] 2.25%

CC(=O)OC1OC(COC(c2ccccc2)(c2ccccc2)c2ccccc2)C(OCc2ccccc2)C(OCc2ccccc2)C1OC(C)=O (stereo not given)
inactive: [1] -14.3% | [2] -18.1% | [3] -21.1% | [4] 13.3% | [5] 0.45% | [6] 1.65%

CC1(C)OC2COC(CNCC3OCC4OC(C)(C)OC34)C2O1 (stereo not given)
inactive: [1] 3% | [2] -14.4% | [3] -6.75% | [4] -22.3% | [5] -14.8% | [6] 4.55%

OC(Cc1cccc(=S)[nH]1)(c1ccccc1)c1ccccc1
inactive: [1] -7.35% | [2] -7.25% | [3] -9.25% | [4] -37.9% | [5] -1.8% | [6] -26.3%

CC(=O)OCC1OC(Nc2[nH]c(=O)n(C)c(=O)c2-c2csc(N)n2)C(OC(C)=O)C(OC(C)=O)C1OC(C)=O (stereo not given)
inactive: [1] -12.8% | [2] -25.6% | [3] -32.9% | [4] 27.4% | [5] -8.9% | [6] -8.6%

CCOC(=O)CC(C(=O)OCC)C(C(=O)OCC)C(=O)OCC (stereo not given)
inactive: [1] 41.9% | [2] -4.1% | [3] 19.6% | [4] 3.4% | [5] 29.8% | [6] 13.6%

CC(CNC(N)=O)NC(N)=O (stereo not given)
inactive: [1] -23.8% | [2] -15.8% | [3] -32.4% | [4] 11.4% | [5] -19.6% | [6] -24.4%

N[C@H](CCC(=O)NCP(=O)(O)O)C(=O)O
inactive: [1] -43.7% | [2] -42.6% | [3] -44.7% | [4] -7.1% | [5] -10.8% | [6] -41.1%

O=c1c2n(c(=O)c3n1CCC=3)CCC=2
inactive: [1] -2.5% | [2] -13.5% | [3] -0.6% | [4] -25.1% | [5] -6.85% | [6] 9.35%

Cc1ccc(S(=O)(=O)Oc2ccc(-c3ccc([N+](=O)[O-])cc3)cc2)cc1
inactive: [1] 1.5% | [2] 19.2% | [3] 15.4% | [4] -6.9% | [5] -1.8% | [6] 7.05%

c1ccc(CN2CCC(N3CCCC3)CC2)cc1
inactive: [1] -22.7% | [2] -26.1% | [3] -22% | [4] 10.7% | [5] -23.3% | [6] -29.9%

CC1CC(=O)CC(C)C1 (stereo not given)
inactive: [1] 1.7% | [2] -0.1% | [3] -10.5% | [4] -27.1% | [5] 19.9% | [6] 16.6%

O=C(CCCCCCCCC(=O)c1ccc2ccccc2c1O)c1ccc2ccccc2c1O
inactive: [1] -24.4% | [2] -22.1% | [3] -12.8% | [4] 15% | [5] -10.4% | [6] -11.8%

NNC(=O)CNC(=O)c1ccccc1
inactive: [1] 11.5% | [2] -14.6% | [3] -10.9% | [4] 1.85% | [5] 0% | [6] -15%

COc1ccc(-c2cc(-c3ccccc3)c(C#N)c(=O)n2C2OC(CO)C(O)C(O)C2O)cc1 (stereo not given)
inactive: [1] -8.2% | [2] 11.6% | [3] 2.45% | [4] 12.8% | [5] -5.6% | [6] -2.05%

COC(=O)/C(=N\NC(N)=O)C(C(=O)C=C(C)C)C(=O)C(=O)Nc1ccc(Cl)c(Cl)c1 (stereo not given)
inactive: [1] -9% | [2] -40.6% | [3] -34.6% | [4] 12.2% | [5] -17% | [6] -27.6%

CO[C@H](C)[C@@](O)(C(=O)OCC1=CCN2CCC[C@@H]12)C(C)C
inactive: [1] -2.3% | [2] -9.4% | [3] 32.4% | [4] 8.65% | [5] 4.5% | [6] 16.3%

ON(C=Nc1ccccc1)c1ccccc1
inactive: [1] 17% | [2] 19.1% | [3] 6.35% | [4] -11.5% | [5] -3.25% | [6] 7.05%

CCN(Cc1cccc(S(=O)(=O)O)c1)c1ccc(C(=C2C=CC(=[N+](C)C)C=C2)c2ccc(N(C)C)cc2)c(S(=O)(=O)O)c1
inactive: [1] 8.35% | [2] 54.8% | [3] 28.1% | [4] -8.55% | [5] 11.9% | [6] 26.4%

CC(=O)CCC(CC(=O)O)C(C)C (stereo not given)
inactive: [1] 12% | [2] 0.05% | [3] 14.9% | [4] -9% | [5] 4.8% | [6] 24.1%

O=S1(=O)C(Cl)=C(O)c2ccccc21
inactive: [1] 13.4% | [2] 6.5% | [3] -2.05% | [4] -22.6% | [5] -7.7% | [6] 11.4%

C=CCCCCCCCCO
inactive: [1] -12.1% | [2] -3.6% | [3] 8.3% | [4] -13% | [5] -10% | [6] -8.6%

CC1(C)OC(C(CCl)OS(C)(=O)=O)C(C(CCl)OS(C)(=O)=O)O1 (stereo not given)
inactive: [1] 4.2% | [2] -6.1% | [3] -5.7% | [4] 24.9% | [5] -3.5% | [6] 6.95%

NC(=O)N/N=C/c1c(Cl)cccc1Cl
inactive: [1] 15.9% | [2] 17.2% | [3] 1.4% | [4] -10.7% | [5] -27.6% | [6] 31.5%

COc1ccc(C2C(C#N)=C(N)NC(=O)C2C(N)=O)cc1 (stereo not given)
inactive: [1] -12.6% | [2] -11.8% | [3] -16.8% | [4] -0.1% | [5] -4.05% | [6] -19.4%

C#[N+]CCOP(=O)(OCC1OC(n2cc(C)c(=O)[nH]c2=O)CC1N=[N+]=[N-])O[C@H]1CC[C@@]2(C)C(=CC[C@H]3[C@@H]4CC[C@H](C(C)/C=C/C(CC)C(C)C)[C@@]4(C)CC[C@@H]32)C1 (stereo not given in full)
inactive: [1] -32.3% | [2] -14.4% | [3] -23.1% | [4] -7.4% | [5] 7.5% | [6] -19.1%

COc1ccc(/C=C2\Oc3cc(OC(C)=O)ccc3C2=O)cc1
inactive: [1] -66.9% | [2] -44.6% | [3] -15.2% | [4] 12.2% | [5] -14.6% | [6] -21.8%

COc1ccc(-c2cc(-c3cc(-c4ccc(OC)cc4)on3)no2)cc1
inactive: [1] -1.6% | [2] -5.75% | [3] -26% | [4] -7.45% | [5] -35.5% | [6] -1.05%

CCOC(=O)c1ccc(NCc2ccc3nc(OC)c(OC)nc3c2)cc1
inactive: [1] -5.7% | [2] -20.5% | [3] -13.7% | [4] 14.9% | [5] 6.85% | [6] -19.4%

COc1ccc(COC(=O)Nc2cccc(Cl)c2)cc1OC
inactive: [1] -11.5% | [2] 30% | [3] 20.1% | [4] -24.2% | [5] 30.8% | [6] 35.8%

O=C(Nc1ccccc1Cl)NC1CCCCC1
inactive: [1] 5.1% | [2] -0.55% | [3] 5.35% | [4] 18.7% | [5] 17.1% | [6] 5.8%

N#CC(C#N)=C(N)/C(C#N)=C/c1ccc2[nH]ccc2c1
inactive: [1] -11% | [2] 6.95% | [3] -29.2% | [4] -24.9% | [5] -26.6% | [6] -24.1%

Nc1ccc2c(c1)Cc1c-2cc(Cl)c(N)c1Cl
inactive: [1] 8.85% | [2] -0.65% | [3] -18.8% | [4] 6.5% | [5] 13.8% | [6] 6.2%

COc1ccc(-c2c3c([nH]c(=S)c2C#N)CCC3)cc1
inactive: [1] 8.65% | [2] 4.5% | [3] 33% | [4] 22.7% | [5] 28.7% | [6] 34.4%

CC(=O)/C=C1/NC(C(=O)c2ccccc2)=CNC1c1ccccc1 (stereo not given)
inactive: [1] 4.95% | [2] 3.75% | [3] 20.6% | [4] -14.5% | [5] 9.95% | [6] 18.8%

CC(=O)Nc1cc2c(cc1[N+](=O)[O-])-c1ccc([N+](=O)[O-])cc1C2=O
inactive: [1] 3.9% | [2] 4.4% | [3] 5.8% | [4] 3.2% | [5] 13% | [6] -9.8%

CC(C(=O)c1ccc(Cl)cc1)/C(=N/NC(=O)NN)C(=O)Nc1cccc(C(F)(F)F)c1 (stereo not given)
inactive: [1] -8.45% | [2] -16.6% | [3] -58.5% | [4] -56% | [5] 18.6% | [6] -6.95%

Cc1cc(-n2cnc3c(Cl)ncnc32)ccc1N
inactive: [1] 10.8% | [2] 5.3% | [3] 0.95% | [4] 5.05% | [5] 10.8% | [6] -9.1%
